Reference: the supplement of paper PMC6089552
Out of some 3,200 compounds screened, about 300 (9.4%) showed activity. This excerpt belongs to a sample that is enriched for actives. Unmarked numbers belong to inactive results.

Tested on: A673/TR/shEF
Assay: cell viability (LOESS-normalised, relative to median of negative controls) (log2 ratio); higher = more viable cells (less compound effect), active = hit call of the paper (over 3 MAD below the median)
Conditions: treatment time: 72 h
In short: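 A673/TR/shEF Ewing sarcoma cells were plated at 1,500 per well in 384-well plates and cultured with or without doxycycline, added 24 h before compounds, to induce EWS-FLI1 shRNA knockdown. Library compounds at two or more concentrations, alongside DMSO controls, were applied for three days. Cell viability was measured by CellTiter-Glo luminescence on an Envision reader. Readings were LOESS-corrected per plate, divided by the median of negative controls and log2-transformed, and hits were wells lying at least three median absolute deviations from the median of all screened wells.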

[1] = 0.25 µM, library screen: screen1, EWS-FLI1 expression: high (no doxycycline)
[2] = 0.25 µM, library screen: screen1, EWS-FLI1 expression: low (doxycycline-induced shRNA knockdown)
[3] = 2.5 µM, library screen: screen1, EWS-FLI1 expression: high (no doxycycline)
[4] = 2.5 µM, library screen: screen1, EWS-FLI1 expression: low (doxycycline-induced shRNA knockdown)
[5] = 0.25 µM, library screen: screen2, EWS-FLI1 expression: high (no doxycycline)
[6] = 0.25 µM, library screen: screen2, EWS-FLI1 expression: low (doxycycline-induced shRNA knockdown)
[7] = 2.5 µM, library screen: screen2, EWS-FLI1 expression: high (no doxycycline)
[8] = 2.5 µM, library screen: screen2, EWS-FLI1 expression: low (doxycycline-induced shRNA knockdown)

SMILES: COc1ccc(CN2CCN(Cc3ccc(C)cc3)CC2)c(OC)c1OC
- cell viability (log2) [1]: 0.0669
- cell viability (log2) [2]: 0.0696
- cell viability (log2) [3]: 0.138
- cell viability (log2) [4]: 0.00566

SMILES: C=CCc1ccc(OC(=O)c2ccccc2)c(OC)c1
- cell viability (log2) [1]: 0.102
- cell viability (log2) [2]: -0.0537
- cell viability (log2) [3]: 0.111
- cell viability (log2) [4]: 0.0334

SMILES: C=CCc1ccc(O)c(OC)c1
- cell viability (log2) [1]: 0.0882
- cell viability (log2) [2]: 0.124
- cell viability (log2) [3]: 0.127
- cell viability (log2) [4]: 0.12

SMILES: N/C(=N\S(=O)(=O)Cc1ccccc1)Nc1nc2ccccc2o1
- cell viability (log2) [1]: 0.0883
- cell viability (log2) [2]: 0.00923
- cell viability (log2) [3]: 0.149
- cell viability (log2) [4]: 0.031

SMILES: COc1ccc2c(c1)CCC1=CC(=O)CCC12C (centres undefined)
- cell viability (log2) [1]: 0.119
- cell viability (log2) [2]: 0.144
- cell viability (log2) [3]: 0.0987
- cell viability (log2) [4]: 0.126

SMILES: OC[C@@H](O)[C@@H](O[C@@H]1O[C@H](CO)[C@@H](O)[C@H](O)[C@H]1O)[C@H](O)[C@@H](O)CO
- cell viability (log2) [1]: 0.117
- cell viability (log2) [2]: 0.055
- cell viability (log2) [3]: 0.143
- cell viability (log2) [4]: 0.0198

SMILES: NC(N)=NCCN1CCCCCCC1
- cell viability (log2) [1]: 0.086
- cell viability (log2) [2]: 0.0896
- cell viability (log2) [3]: 0.182
- cell viability (log2) [4]: 0.105

SMILES: [O-]n1ccccc1=S.[O-]n1ccccc1=S.[Zn+2]
- cell viability (log2) [1]: 0.17
- cell viability (log2) [2]: 0.0708
- cell viability (log2) [3]: -0.205 (active)
- cell viability (log2) [4]: 0.0604

SMILES: O=C([O-])[O-].[Ca+2]
- cell viability (log2) [5]: 0.129
- cell viability (log2) [6]: 0.105
- cell viability (log2) [7]: 0.151
- cell viability (log2) [8]: 0.0778

SMILES: COc1ccc(CN2CCN(Cc3ccc(OC)c(OC)c3OC)CC2)cc1OC
- cell viability (log2) [1]: 0.061
- cell viability (log2) [2]: 0.00924
- cell viability (log2) [3]: 0.123
- cell viability (log2) [4]: 0.0982

SMILES: CC(C)N1C(=O)C(=C2C(=O)N(C)c3ccccc32)SC1=S
- cell viability (log2) [1]: 0.0638
- cell viability (log2) [2]: 0.00946
- cell viability (log2) [3]: 0.0618
- cell viability (log2) [4]: 0.138

SMILES: C[C@H]1C(=O)CC[C@@H]2[C@]1(C)CC[C@H]1[C@@]2(C)CC[C@@]2(C)[C@@H]3CC(C)(C)CC[C@]3(C)CC[C@]12C
- cell viability (log2) [1]: 0.031
- cell viability (log2) [2]: 0.0462
- cell viability (log2) [3]: 0.0143
- cell viability (log2) [4]: 0.0816

SMILES: COc1cc(O)c2c(=O)c(O)c(-c3ccc(O)c(O)c3)oc2c1
- cell viability (log2) [1]: -0.00867
- cell viability (log2) [2]: 0.0259
- cell viability (log2) [3]: 0.0453
- cell viability (log2) [4]: 0.0969

SMILES: O=c1c(O)c(-c2cc(O)c(O)c(O)c2)oc2cc(O)cc(O)c12
- cell viability (log2) [1]: 0.0195
- cell viability (log2) [2]: 0.156
- cell viability (log2) [5]: 0.118
- cell viability (log2) [6]: 0.093
- cell viability (log2) [3]: 0.0517
- cell viability (log2) [4]: 0.0582
- cell viability (log2) [7]: 0.111
- cell viability (log2) [8]: 0.0599

SMILES: O=c1c(O)c(-c2ccc(O)c(O)c2)oc2cc(O)cc(O)c12
- cell viability (log2) (0.025 µM, library screen: screen1, EWS-FLI1 expression: high (no doxycycline)): 0.22
- cell viability (log2) (0.025 µM, library screen: screen1, EWS-FLI1 expression: low (doxycycline-induced shRNA knockdown)): 0.00571
- cell viability (log2) [1]: 0.112
- cell viability (log2) [2]: 0.018
- cell viability (log2) [5]: 0.12
- cell viability (log2) [6]: 0.0619
- cell viability (log2) [3]: 0.108
- cell viability (log2) [4]: 0.0969
- cell viability (log2) [7]: 0.176
- cell viability (log2) [8]: 0.00939
- cell viability (log2) (25 µM, library screen: screen1, EWS-FLI1 expression: high (no doxycycline)): -1.43 (active)
- cell viability (log2) (25 µM, library screen: screen1, EWS-FLI1 expression: low (doxycycline-induced shRNA knockdown)): 0.0272

SMILES: N#Cc1c2c(c(Nc3ccc(O)cc3)n3c1nc1ccccc13)CCC2
- cell viability (log2) [1]: 0.0182
- cell viability (log2) [2]: 0.0391
- cell viability (log2) [3]: 0.0659
- cell viability (log2) [4]: 0.0482

SMILES: CCOC(=O)c1c(C)cc(O)cc1O
- cell viability (log2) [1]: 0.0788
- cell viability (log2) [2]: 0.0693
- cell viability (log2) [3]: 0.0357
- cell viability (log2) [4]: 0.0819

SMILES: CC1=C(C(=O)OC2CCCC2)C(c2coc3ccccc3c2=O)C2=C(CC(C)(C)CC2=O)N1 (centres undefined)
- cell viability (log2) [1]: 0.0783
- cell viability (log2) [2]: 0.0738
- cell viability (log2) [3]: 0.145
- cell viability (log2) [4]: 0.0146

SMILES: C#CCN(C)Cc1ccccc1
- cell viability (log2) [1]: 0.0858
- cell viability (log2) [2]: 0.0954
- cell viability (log2) [5]: 0.078
- cell viability (log2) [6]: -0.0346
- cell viability (log2) [3]: 0.175
- cell viability (log2) [4]: 0.102
- cell viability (log2) [7]: -1.76 (active)
- cell viability (log2) [8]: -2.08 (active)

SMILES: CN(C)CCN(Cc1ccccc1)c1ccccn1
- cell viability (log2) [1]: 0.0764
- cell viability (log2) [2]: 0.111
- cell viability (log2) [3]: 0.247
- cell viability (log2) [4]: 0.229

SMILES: C#CCN(C)CCCOc1ccc(Cl)cc1Cl
- cell viability (log2) [5]: 0.27
- cell viability (log2) [6]: 0.097
- cell viability (log2) [7]: 0.132
- cell viability (log2) [8]: 0.147

SMILES: COc1ccc(CN2CCN(Cc3ccc(OC)c(OC)c3OC)CC2)cc1Br
- cell viability (log2) [1]: 0.104
- cell viability (log2) [2]: 0.0582
- cell viability (log2) [3]: 0.0165
- cell viability (log2) [4]: 0.0422

SMILES: Cc1ccc(OCC(=O)N2CCC(C)CC2)c(C)c1
- cell viability (log2) [1]: 0.0605
- cell viability (log2) [2]: 0.118
- cell viability (log2) [3]: 0.14
- cell viability (log2) [4]: 0.114

SMILES: COc1ccc2c(c1)CCC1=CC(=O)CC[C@@]12C
- cell viability (log2) [1]: 0.0515
- cell viability (log2) [2]: 0.00881
- cell viability (log2) [3]: 0.19
- cell viability (log2) [4]: 0.155

SMILES: CC1C2C(CC3C4CC[C@@H]5CC(=O)CC[C@]5(C)C4CC[C@@]32C)OC12CC[C@@H](C)CO2 (some centres undefined)
- cell viability (log2) [1]: 0.0621
- cell viability (log2) [2]: 0.0593
- cell viability (log2) [3]: 0.124
- cell viability (log2) [4]: 0.0882

SMILES: COCCN1C(=O)/C(=C\c2ccc(-c3ccc(Br)cc3)o2)SC1=S
- cell viability (log2) [1]: 0.0753
- cell viability (log2) [2]: 0.00476
- cell viability (log2) [3]: 0.101
- cell viability (log2) [4]: 0.0615

SMILES: CN(Cc1cnc2nc(N)nc(N)c2n1)c1ccc(C(=O)N[C@H](CCC(=O)O)C(=O)O)cc1
- cell viability (log2) [5]: 0.209
- cell viability (log2) [6]: 0.115
- cell viability (log2) [7]: 0.0762
- cell viability (log2) [8]: 0.165

SMILES: Nc1nc(=O)c2nc(CNc3ccc(C(=O)N[C@@H](CCC(=O)O)C(=O)O)cc3)cnc2[nH]1
- cell viability (log2) [1]: 0.0181
- cell viability (log2) [2]: 0.031
- cell viability (log2) [3]: 0.0902
- cell viability (log2) [4]: 0.0775

SMILES: CN(Cc1cnc2nc(N)nc(N)c2n1)c1ccc(C(=O)N[C@@H](CCC(=O)O)C(=O)O)cc1
- cell viability (log2) (0.025 µM, library screen: screen2, EWS-FLI1 expression: high (no doxycycline)): 0.0134
- cell viability (log2) (0.025 µM, library screen: screen2, EWS-FLI1 expression: low (doxycycline-induced shRNA knockdown)): 0.0597
- cell viability (log2) (0.103 µM, library screen: screen3, EWS-FLI1 expression: high (no doxycycline)): -0.0597
- cell viability (log2) (0.103 µM, library screen: screen3, EWS-FLI1 expression: low (doxycycline-induced shRNA knockdown)): 0.0506
- cell viability (log2) [5]: -0.406 (active)
- cell viability (log2) [6]: 0.0894
- cell viability (log2) (0.308 µM, library screen: screen3, EWS-FLI1 expression: high (no doxycycline)): -0.512 (active)
- cell viability (log2) (0.308 µM, library screen: screen3, EWS-FLI1 expression: low (doxycycline-induced shRNA knockdown)): 0.0568
- cell viability (log2) (0.926 µM, library screen: screen3, EWS-FLI1 expression: high (no doxycycline)): -0.53 (active)
- cell viability (log2) (0.926 µM, library screen: screen3, EWS-FLI1 expression: low (doxycycline-induced shRNA knockdown)): 0.0108
- cell viability (log2) [7]: -0.754 (active)
- cell viability (log2) [8]: 0.0271
- cell viability (log2) (2.8 µM, library screen: screen3, EWS-FLI1 expression: high (no doxycycline)): -0.711 (active)
- cell viability (log2) (2.8 µM, library screen: screen3, EWS-FLI1 expression: low (doxycycline-induced shRNA knockdown)): 0.0377
- cell viability (log2) (8.3 µM, library screen: screen3, EWS-FLI1 expression: high (no doxycycline)): -0.751 (active)
- cell viability (log2) (8.3 µM, library screen: screen3, EWS-FLI1 expression: low (doxycycline-induced shRNA knockdown)): 0.0521
- cell viability (log2) (25 µM, library screen: screen2, EWS-FLI1 expression: high (no doxycycline)): -0.743 (active)
- cell viability (log2) (25 µM, library screen: screen2, EWS-FLI1 expression: low (doxycycline-induced shRNA knockdown)): 0.0873
- cell viability (log2) (25 µM, library screen: screen3, EWS-FLI1 expression: high (no doxycycline)): -0.797 (active)
- cell viability (log2) (25 µM, library screen: screen3, EWS-FLI1 expression: low (doxycycline-induced shRNA knockdown)): 0.0291

SMILES: O=C(O)CCC(NC(=O)c1ccccc1C(=O)O)C(=O)O (centres undefined)
- cell viability (log2) [5]: 0.0764
- cell viability (log2) [6]: 0.0149
- cell viability (log2) [7]: 0.157
- cell viability (log2) [8]: 0.0718

SMILES: Nc1nc(N)c2nc(CNc3ccc(C(=O)N[C@@H](CCC(=O)O)C(=O)O)cc3)cnc2n1
- cell viability (log2) [1]: -1.62 (active)
- cell viability (log2) [2]: -0.186 (active)
- cell viability (log2) [5]: 0.137
- cell viability (log2) [6]: 0.126
- cell viability (log2) [3]: 0.122
- cell viability (log2) [4]: 0.141
- cell viability (log2) [7]: 0.123
- cell viability (log2) [8]: 0.134

SMILES: CCCCCN(CCCCC)C(=O)C(CCC(=O)O)NC(=O)c1ccc(Cl)c(Cl)c1 (centres undefined)
- cell viability (log2) [5]: 0.131
- cell viability (log2) [6]: 0.0648
- cell viability (log2) [7]: 0.114
- cell viability (log2) [8]: 0.0564
